Test results taken from PubChem BioAssay AID651622 (National Center for Advancing Translational Sciences (NCATS), 2012).
The source made the active and inactive calls.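 How the source made its calls: active means inhibition of the USP46/UAF1 deubiquitinase of at least 60% at 114 µM in the gel test; inconclusive means inhibition from 30% up to under 60%; inactive means inhibition below 30%.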

What follows are compounds tested against Ubiquitin carboxyl-terminal hydrolase 46 (Homo sapiens) + WD repeat-containing protein 48 (Homo sapiens) (UniProt P62068+Q8TAF3) (assay: Inhibitors of USP1/UAF1: SAR in USP46/UAF1 diubiquitin SDS-PAGE gel assay). Conditions: USP46/UAF1 K63 diubiquitin cleavage; series mostly up to 114 µM; inhibition: at the top concentration.
Ubiquitin carboxyl-terminal hydrolase 46 (Homo sapiens) + WD repeat-containing protein 48 (Homo sapiens), sequence (P62068 whole entry, looked up): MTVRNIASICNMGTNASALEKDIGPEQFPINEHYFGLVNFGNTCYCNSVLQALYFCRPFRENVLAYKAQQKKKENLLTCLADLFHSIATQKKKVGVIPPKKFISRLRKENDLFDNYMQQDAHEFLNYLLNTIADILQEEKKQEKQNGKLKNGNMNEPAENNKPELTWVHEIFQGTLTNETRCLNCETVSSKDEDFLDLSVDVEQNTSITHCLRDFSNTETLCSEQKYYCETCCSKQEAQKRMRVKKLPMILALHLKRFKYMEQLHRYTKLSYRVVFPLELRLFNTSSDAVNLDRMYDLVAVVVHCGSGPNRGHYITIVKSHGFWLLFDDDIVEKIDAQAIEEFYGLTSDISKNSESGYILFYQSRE
Ubiquitin carboxyl-terminal hydrolase 46 (Homo sapiens) + WD repeat-containing protein 48 (Homo sapiens), sequence (Q8TAF3 whole entry, looked up): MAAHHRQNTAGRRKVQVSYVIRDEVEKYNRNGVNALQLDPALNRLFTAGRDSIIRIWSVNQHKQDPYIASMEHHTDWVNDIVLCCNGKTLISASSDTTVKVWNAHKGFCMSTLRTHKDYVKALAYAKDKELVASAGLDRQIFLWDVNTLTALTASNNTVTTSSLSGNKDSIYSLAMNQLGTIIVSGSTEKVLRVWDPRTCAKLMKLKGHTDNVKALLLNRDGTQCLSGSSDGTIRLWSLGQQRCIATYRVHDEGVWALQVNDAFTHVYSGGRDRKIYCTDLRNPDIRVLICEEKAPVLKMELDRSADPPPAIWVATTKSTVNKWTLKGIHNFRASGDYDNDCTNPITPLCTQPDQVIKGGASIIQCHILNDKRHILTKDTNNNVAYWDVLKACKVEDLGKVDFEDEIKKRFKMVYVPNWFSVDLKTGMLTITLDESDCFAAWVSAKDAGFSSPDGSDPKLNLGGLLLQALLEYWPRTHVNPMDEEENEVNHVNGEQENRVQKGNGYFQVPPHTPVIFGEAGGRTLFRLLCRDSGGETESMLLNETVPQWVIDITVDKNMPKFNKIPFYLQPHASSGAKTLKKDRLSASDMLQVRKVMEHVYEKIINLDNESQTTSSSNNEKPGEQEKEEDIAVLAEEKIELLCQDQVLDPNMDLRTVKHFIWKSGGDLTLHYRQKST
Source text: Deubiquitinating enzymes (DUBs) are a class of enzymes that can cleave isopeptide bond formed between the C-terminal carboxylate of ubiquitin and a lysine side-chain amino group on the target protein. Among them, ubiquitin specific proteases (USPs) constitute the largest DUB family. Human USPs are emerging as promising targets for pharmacological intervention because of their connection to a number of human diseases, including prostate, colon and breast cancer (1, 2), pediatric acute lymphoblastic leukemia (3), and familial cylindromatosis (4). The advantage of inhibiting USPs lies in the potential specificity of therapeutic intervention that can lead to better efficacy and reduce nonspecific side effects. In a collaboration between the University of Delaware and the NIH Chemical Genomics Center, a high-throughput screen assay was developed to screen for USP1/UAF1 inhibitors (5). […]
The inhibition assay contains 100 nM USP46/UAF1, 2 microM K63 linked diubiquitin, and inhibitors at varied concentrations (0.08 microM - 114 microM). […] The intensity of the individual diubiquitin and monoubiquitin band was quantified using Quantity One 4.3.1 (Biorad, Hercules, CA). The percentage of the conversion was determined and used to calculate the reaction rate. […]
For `Cc1cnc(-c2ccccc2C(C)C)nc1NCc1ccc(-n2ccnn2)cc1`, the “inhibition” value was 9% (inactive).
